Sampled rows, rich in hits. Any-hit rate of the full collection: about 19%.
TDP1 cell CPT = qHTS for Inhibitors of human tyrosyl-DNA phosphodiesterase 1 (TDP1): qHTS in cells in presence of CPT | Potency, µM (top dose mostly 46.2 µM), for inactives: at the top dose activity change, negative = growth inhibition, hits mostly inhibitors | AID 686979, 2013 | 420,000 compounds, 12% hits | chicken DT40 Tdp1-/-;hTDP1 cells + 20 nM CPT, ATP luminescence, 48 h; also: potency is read from the fitted curve at half-maximal effect; nearly all actives have a fitted effect of over 55% in size
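Chicken DT40 Tdp1-/- cells stably complemented with human TDP1 were seeded at 400 cells/well in medium containing 20 nM camptothecin, exposed to pin-transferred compounds, and grown at 37 °C for at least 48 hr. Viability was read as ATP luminescence.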
HT1080 IDH1KD tx = qHTS for induction of synthetic lethality in tumor cells producing 2HG: qHTS for the HT-1080-IDH1KD cell line | HT-1080 IDH1 knockdown viability, ATP luminescence, 48 h | Potency, µM (highest dose often 46.1 µM), for the others: top-dose activity, negative = toxicity, most hits filed as cytotoxic | 360,000 compounds, 2% hits;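 also: potency is read from the fitted curve at half-maximal effect; 0% = DMSO wells and -100% = cell-free medium wells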
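Cytotoxicity counter-line: IDH1KD HT-1080, 48 h, CellTiter-Glo. Curves classed by r2, magnitude and activity.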
HT1080-NT tox = qHTS for induction of synthetic lethality in tumor cells producing 2HG: qHTS for the HT-1080-NT fibrosarcoma cell line; HT-1080-NT fibrosarcoma viability, CellTiter-Glo ATP luminescence, 48 h; AID 686970, 2013; 360,000 compounds, 1.6% hits; Potency, µM (highest dose often 46.1 µM), for the others: top-dose activity, negative = less viability, usual class: cytotoxic;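 also: NT is the 2HG producing partner of a matched IDH1 knockdown line; potency is read from the fitted curve at half-maximal effect; 0% = DMSO-treated cells and -100% = media-only wells without cells; nearly all actives have a fitted effect of over 55% in size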
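750 cells/well, RPMI + 5% FBS; 2 h settle, compound pin-transfer, 48 h at 37 degrees C. CellTiter-Glo 10 min RT, luminescence. Normalized to DMSO and media-only wells.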
IL1B secr inh = qHTS for Inhibitors of Inflammasome Signaling: IL-1-beta AlphaLISA Primary Screen. THP-1 LPS/ATP IL-1B secretion, AlphaLISA, 16 h; hits give low values. activity change, % at 57.5 µM. 360,000 compounds, 4.7% hits; in the data active = activity change below about -50%; inconclusive = mostly about -30% to -49%
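THP-1 cells pretreated 1 hr with compounds (up to 57.5 uM final), then stimulated with LPS (250 ng/mL final) plus ATP (1.25 mM final); secreted IL-1B measured by AlphaLISA after 16 hr, decreased signal indicating inhibition.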
DT40 TDP1 no CPT = qHTS for Inhibitors of human tyrosyl-DNA phosphodiesterase 1 (TDP1): qHTS in cells in absence of CPT; Potency, µM (titrated, usually from 46.2 µM), without a hit: at the highest dose activity change, negative = growth inhibition, hits mostly inhibitors; DT40 Tdp1-/- hTDP1 cells, no CPT, ATP luminescence, 48 h; AID 686978, 2013; 420,000 compounds, 15% hits; also: potency is read from the fitted curve at half-maximal effect; nearly all actives have a fitted effect of over 55% in size
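Chicken DT40 Tdp1-/- cells complemented with human TDP1, screened without camptothecin (DMSO vehicle only), 400 cells/well. Compounds pin-transferred, cells incubated at 37 °C for at least 48 hr. Growth read as ATP-dependent luminescence (CellTiter-Glo, 30 min at RT).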
The depositor's hits bear a star; ? = inconclusive; . = no result given; ! = a repeat was not active. Unless noted, calls follow the shape of the dose curve; as a rule, active = well fitted curve in the direction sought with a large enough effect; inconclusive = small, poorly fitted or top-dose-only effect, or another doubt; inactive = no such curve, though single readings can be large; an effect the other way counts as inactive or inconclusive. Unless noted, % is scaled to controls: 0 for no effect and ±100 for the full control effect.

SMILES	TDP1 cell CPT	HT1080 IDH1KD tx	HT1080-NT tox	IL1B secr inh	DT40 TDP1 no CPT
O=C(Cc1ccccc1)Nc1nc(-c2cccc([N+](=O)[O-])c2)cs1	-19.3%	23.2%	24.8%	-14.4	?
COc1ccccc1C1CC(c2ccc(Br)cc2)=NN1C(=O)c1cccnc1 (stereo not drawn)	16.4µM*	14.6µM*	?	-51.6*	16.4µM*
Cc1c(NC(=O)C(=O)/C=C(\O)c2ccc(Cl)cc2)c(=O)n(-c2ccccc2)n1C	3.1%	-4.4%	-1.6%	-56.4*	-8.3%
CCOC(=O)C1CCN(C(=O)c2nn(-c3ccc(C)cc3)c(=O)c3c2c2ccccc2n3C)CC1	-10.3%	.	.	.	?
COc1ccc(-c2oc3ccc(-c4ccc5c(c4)OCO5)cc3c2-c2ccc(OC)nc2)cc1	?	12.4%	3.4%	-13.7	?
CCN(CC)c1ncnc2c1ncn2[C@H]1CN(Cc2ccccc2)C[C@@H](COC(C)=O)O1	?	2.2%	3.5%	16.9	-21.5%
Cc1ccc(-n2ncc3c(N4CCCC(C)C4)ncnc32)c(C)c1 (stereo not drawn)	8.2µM*	6.3%	15.6%	-11.3	7.31µM*
CCCNc1ncnc2c1c(-c1ccccc1)cn2-c1ccccc1	14.6µM*	.	.	.	23.1µM*
NNc1nc2cccnc2n(CCNc2ncc(C(F)(F)F)cc2Cl)c1=O	16.4µM*	?	-22.1%	0.0	?
Cc1c(O)ccc2c3c(c(=O)oc12)CCC(C)C3 (stereo not drawn)	23.1µM*	-13.8%	-20.3%	6.8	11.6µM*
Cc1ccc(C)c(C2=NNC(=O)CC2)c1	-0.2%	-2.1%	11.9%	20.6	-0.5%
COC(=O)C1C(=O)C2=C(CC1C)NC(C)=C(C(=O)OC(C)C)C2c1ccc(C)o1 (stereo not drawn)	-10.4%	0.5%	0.3%	6.4	-1.3%
CCOC(=O)c1[nH]c2ccccc2c1N=CN(CC)CC	-5.2%	-0.1%	-3.4%	16.1	-15.4%
Cc1ccc(-c2csc3ncnc(N4CCN(c5ccccc5O)CC4)c23)cc1	?	0.8%	-8.0%	-61.3*	14.6µM*
COc1cc(-c2nc(C(=O)NC3CCN(Cc4ccccc4)CC3)cc3c2[nH]c2ccccc23)cc(OC)c1OC	11.6µM*	?	?	-11.8	13µM*
CCOC(=O)c1cc2cc(OC)ccc2n1C1CCN(CCc2ccccc2)CC1	?	18.4µM*	?	-9.5	?
CCCC1CC(C(=O)Nc2ccccc2)C(=O)O1 (stereo not drawn)	7.5%	17.2%	16.4%	-12.8	14.3%
COc1ccc([C@H]2CC(=O)C=C(c3cccc(C#N)c3)C2)cc1	?	-0.6%	-1.0%	?	?
CC(=O)Nc1ccc(NC(=O)c2oc3c(c2C)-c2nn(Cc4ccccc4Cl)cc2CC3)cc1	8.2µM*	.	.	.	18.4µM*
O=C(NC1CCCC1)C(c1ccc(F)cc1)N(Cc1ccccc1)C(=O)c1csnn1 (stereo not drawn)	-37.8%	-3.8%	0.8%	-11.0	?
COc1ccc(-c2c(C#Cc3ccsc3)c3cc(-c4cccc5[nH]ccc45)ccc3n2C)cc1	?	6.3%	-5.1%	-15.0	18.4µM*
C(=N\Nc1nc2ccccc2[nH]1)/c1ccccc1	?	6.3%	-0.7%	-94.5*	?
CCOC(=O)C(C(=O)N(C)C)c1ncc(C(F)(F)F)cc1Cl (stereo not drawn)	1.6%	11.1%	10.3%	27.0	-15.7%
COc1cc(CCc2ccccc2)c(C(=O)O)c(O)c1CC=C(C)C	23.1µM*	-8.1%	-12.4%	-27.0	18.4µM*
CC(C)OC(=O)C1OC1(C)c1ccccc1 (stereo not drawn)	22.9%	17.6%	5.4%	1.8	5.6%
CC(=O)c1ccc2c3c(cccc13)CC2	2.9%	6.4%	13.2%	3.8	-14.5%

High-throughput results: PubChem BioAssay, National Center for Advancing Translational Sciences (NCATS)
